{"source": "PubChem BioAssay (NCATS)", "key": {"[1]": {"target": "Rap guanine nucleotide exchange factor 3 (Homo sapiens) (UniProt O95398)", "sequence (O95398 whole entry, looked up)": "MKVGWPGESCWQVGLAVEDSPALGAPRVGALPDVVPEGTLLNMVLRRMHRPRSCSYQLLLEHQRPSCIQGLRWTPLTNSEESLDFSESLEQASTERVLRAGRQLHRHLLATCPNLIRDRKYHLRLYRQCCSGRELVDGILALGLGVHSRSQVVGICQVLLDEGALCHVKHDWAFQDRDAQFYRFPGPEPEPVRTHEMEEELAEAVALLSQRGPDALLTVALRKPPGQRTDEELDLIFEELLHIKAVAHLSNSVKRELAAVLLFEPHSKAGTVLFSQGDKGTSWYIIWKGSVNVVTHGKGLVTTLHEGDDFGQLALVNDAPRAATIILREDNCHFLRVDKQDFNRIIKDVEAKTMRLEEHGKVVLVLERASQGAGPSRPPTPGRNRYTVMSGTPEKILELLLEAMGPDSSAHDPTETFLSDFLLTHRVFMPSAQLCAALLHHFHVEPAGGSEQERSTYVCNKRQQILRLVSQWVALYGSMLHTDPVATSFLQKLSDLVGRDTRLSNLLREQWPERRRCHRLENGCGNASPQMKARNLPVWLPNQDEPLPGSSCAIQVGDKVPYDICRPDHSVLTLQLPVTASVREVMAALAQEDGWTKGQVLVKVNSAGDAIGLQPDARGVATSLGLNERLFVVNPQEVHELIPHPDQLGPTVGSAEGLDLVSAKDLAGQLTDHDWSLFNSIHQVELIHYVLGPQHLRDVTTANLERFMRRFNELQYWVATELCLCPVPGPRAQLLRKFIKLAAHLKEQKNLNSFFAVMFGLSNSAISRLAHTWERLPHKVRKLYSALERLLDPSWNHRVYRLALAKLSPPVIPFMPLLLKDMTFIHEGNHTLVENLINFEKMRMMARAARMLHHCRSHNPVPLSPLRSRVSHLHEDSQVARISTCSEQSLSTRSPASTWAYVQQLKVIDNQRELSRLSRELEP", "assay": "Confirmatory qHTS for antagonist of cAMP-regulated guanine nucleotide exchange factor 3 (EPAC1) (AID 1645880); further: nearly all actives have a fitted effect of over 55% in size; further: potency means the concentration at half of the fitted maximal effect", "in_short": "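Nucleotide exchange uses 100 nM EPAC1, 250 nM RAP1B-BODIPY-GDP and 50 uM GDP, with compounds in a concentration-titration series. After 5 min at room temperature, fluorescence (480 nm ex/540 nm em) is read every 5 min for 30 min. Data are normalized to control ATA and DMSO.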"}, "[2]": {"target": "Rap guanine nucleotide exchange factor 3 (Homo sapiens) (UniProt O95398)", "assay": "Confirmatory qHTS for agonist of cAMP-regulated guanine nucleotide exchange factor 3 (EPAC1) (AID 1645881);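 further: EPAC1 catalysed release of BODIPY-GDP from Rap1B seen as fluorescence loss; nearly all actives have a fitted effect of over 75% in size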"}, "[3]": {"target": "Rap guanine nucleotide exchange factor 4 (Homo sapiens) (UniProt Q8WZA2)", "sequence (Q8WZA2 whole entry, looked up)": "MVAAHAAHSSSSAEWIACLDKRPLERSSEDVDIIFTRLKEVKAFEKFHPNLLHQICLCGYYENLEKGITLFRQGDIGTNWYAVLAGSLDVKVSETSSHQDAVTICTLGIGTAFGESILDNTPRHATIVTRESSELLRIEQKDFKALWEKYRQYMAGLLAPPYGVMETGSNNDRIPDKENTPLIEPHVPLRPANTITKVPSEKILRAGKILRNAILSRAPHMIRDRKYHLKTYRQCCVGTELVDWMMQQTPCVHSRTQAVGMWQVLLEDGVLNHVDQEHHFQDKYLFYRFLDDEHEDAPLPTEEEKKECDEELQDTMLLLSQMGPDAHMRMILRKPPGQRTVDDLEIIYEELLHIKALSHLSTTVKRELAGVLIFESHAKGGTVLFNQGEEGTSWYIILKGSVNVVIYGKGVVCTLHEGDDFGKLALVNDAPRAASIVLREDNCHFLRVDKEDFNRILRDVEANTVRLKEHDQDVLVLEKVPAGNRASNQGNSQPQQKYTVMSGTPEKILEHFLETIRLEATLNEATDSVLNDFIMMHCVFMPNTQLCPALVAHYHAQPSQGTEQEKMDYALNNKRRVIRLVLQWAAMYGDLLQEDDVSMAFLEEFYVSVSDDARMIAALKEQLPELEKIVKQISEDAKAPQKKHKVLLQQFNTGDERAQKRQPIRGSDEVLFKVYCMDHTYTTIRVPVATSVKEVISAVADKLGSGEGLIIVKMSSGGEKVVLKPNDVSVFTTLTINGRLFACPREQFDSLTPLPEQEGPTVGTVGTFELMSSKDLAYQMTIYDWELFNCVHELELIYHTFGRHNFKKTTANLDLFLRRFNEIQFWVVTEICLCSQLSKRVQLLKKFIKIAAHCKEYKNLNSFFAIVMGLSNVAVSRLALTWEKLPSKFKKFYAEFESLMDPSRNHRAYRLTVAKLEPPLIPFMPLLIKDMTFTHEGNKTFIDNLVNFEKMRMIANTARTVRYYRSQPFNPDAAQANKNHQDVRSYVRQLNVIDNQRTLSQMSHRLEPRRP", "assay": "Confirmatory qHTS for agonist of cAMP-regulated guanine nucleotide exchange factor 4 (EPAC2) (AID 1645884);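 further: nucleotide exchange releases bodipy-GDP from Rap1 and this lowers its fluorescence; nearly all actives have a fitted effect of over 65% in size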"}, "[4]": {"target": "Rap guanine nucleotide exchange factor 4 (Homo sapiens) (UniProt Q8WZA2)", "assay": "Confirmatory qHTS for antagonist of cAMP-regulated guanine nucleotide exchange factor 4 (EPAC2) (AID 1645885); further: nearly all actives have a fitted effect of over 25% in size; further: potency means the concentration at half of the fitted maximal effect"}, "[5]": {"target": "Rap guanine nucleotide exchange factor 3 (Homo sapiens) (UniProt O95398)", "assay": "Counterscreen qHTS for antagonist of cAMP-regulated guanine nucleotide exchange factor 3 (EPAC1) (AID 1645888);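 further: fluorescence loss as bound BODIPY-GDP is released from Rap1B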", "in_short": "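Rap1B-BODIPY-GDP 250 nM + GDP 50 uM; cpds 7-pt, final 9.74 nM–152 uM (activator mode) or from 7.32 nM upwards (inhibitor mode); RT; FI 480/540 nm at 5 and 30 min, then ± cAMP, reread.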"}}, "note": "Results filed as inconclusive are left out. Where a call stands in place of a potency, no number is given. Values without a mark were called inactive. Active and inactive are the calls of the source. The call rests on the fitted dose curve; in most records, active means well fitted curve in the direction sought with a large enough effect; inconclusive means small, poorly fitted or top-dose-only effect, or another doubt; inactive means no such curve, though single readings can be large; an effect the other way counts as inactive or inconclusive.", "data": [{"smiles": "COc1cccc(CN2C(=O)C3(SCC(=O)N3c3ccc(F)cc3)c3ccccc32)c1", "note": "(stereo not given)", "values": [{"measurement": "Potency", "setting": "[1]", "result": "inactive"}, {"measurement": "Potency", "setting": "[2]", "result": "inactive"}, {"measurement": "Potency", "setting": "[3]", "result": "inactive"}, {"measurement": "Potency", "setting": "[4]", "result": "inactive"}, {"measurement": "Potency", "setting": "[5]", "result": "inactive"}]}, {"smiles": "O=C(CCN1C(=O)S/C(=C\\c2ccccc2)C1=O)Nc1ccc(S(=O)(=O)Nc2nccs2)cc1", "values": [{"measurement": "Potency", "setting": "[1]", "result": "39.8 µM (active)"}, {"measurement": "Potency", "setting": "[2]", "result": "inactive"}, {"measurement": "activation", "setting": "[3]", "result": "1.67% [at 17.1 µM, percent relative to cAMP agonist control]"}, {"measurement": "Potency", "setting": "[4]", "result": "inactive"}, {"measurement": "activity change, negative = inhibition", "setting": "[5]", "result": "-0.356% [at 30.8 µM]"}]}, {"smiles": "O=C1C(Cl)=C(NC(=O)c2ccccc2)C(=O)C(Cl)=C1NC(=O)c1ccccc1", "values": [{"measurement": "Potency", "setting": "[1]", "result": "inactive"}, {"measurement": "Potency", "setting": "[2]", "result": "inactive"}, {"measurement": "Potency", "setting": "[3]", "result": "inactive"}, {"measurement": "Potency", "setting": "[4]", "result": "inactive"}, {"measurement": "Potency", "setting": "[5]", "result": "inactive"}]}, {"smiles": "CCc1cccc(C)c1Nc1c(-c2cccs2)nc2ncccn12", "values": [{"measurement": "Potency", "setting": "[1]", "result": "inactive"}, {"measurement": "Potency", "setting": "[2]", "result": "inactive"}, {"measurement": "Potency", "setting": "[3]", "result": "inactive"}, {"measurement": "Potency", "setting": "[4]", "result": "inactive"}, {"measurement": "Potency", "setting": "[5]", "result": "inactive"}]}, {"smiles": "Cc1cccnc1NC(=O)c1ccc(S(=O)(=O)N2CC(C)OC(C)C2)cc1", "note": "(stereo not given)", "values": [{"measurement": "Potency", "setting": "[1]", "result": "inactive"}, {"measurement": "Potency", "setting": "[2]", "result": "inactive"}, {"measurement": "Potency", "setting": "[3]", "result": "inactive"}, {"measurement": "Potency", "setting": "[4]", "result": "inactive"}, {"measurement": "Potency", "setting": "[5]", "result": "inactive"}]}, {"smiles": "O=c1nc2s/c(=C\\c3ccc(-c4ccccc4[N+](=O)[O-])o3)c(=O)n2nc1-c1ccccc1", "values": [{"measurement": "Potency", "setting": "[1]", "result": "12 µM (active)"}, {"measurement": "Potency", "setting": "[2]", "result": "inactive"}, {"measurement": "Potency", "setting": "[3]", "result": "inactive"}, {"measurement": "Potency", "setting": "[4]", "result": "inactive"}, {"measurement": "Potency", "setting": "[5]", "result": "inactive"}]}, {"smiles": "CCCOc1cccc(C2C(C(=O)c3cccs3)=C(O)C(=O)N2Cc2cccnc2)c1", "note": "(stereo not given)", "values": [{"measurement": "Potency", "setting": "[1]", "result": "inactive"}, {"measurement": "Potency", "setting": "[2]", "result": "inactive"}, {"measurement": "activation", "setting": "[3]", "result": "2.94% [at 17.1 µM, percent relative to cAMP agonist control]"}, {"measurement": "Potency", "setting": "[4]", "result": "inactive"}, {"measurement": "activity change, negative = inhibition", "setting": "[5]", "result": "-13.9% [at 30.8 µM]"}]}, {"smiles": "O=C(c1ccco1)N(Cc1ccc([N+](=O)[O-])cc1)c1ccc(Br)cc1", "values": [{"measurement": "Potency", "setting": "[1]", "result": "inactive"}, {"measurement": "Potency", "setting": "[2]", "result": "inactive"}, {"measurement": "activation", "setting": "[3]", "result": "-0.906% [at 17.1 µM, percent relative to cAMP agonist control]"}, {"measurement": "Potency", "setting": "[4]", "result": "inactive"}, {"measurement": "activity change, negative = inhibition", "setting": "[5]", "result": "10.5% [at 30.8 µM]"}]}, {"smiles": "COc1ccc(S(=O)(=O)N2CCCCCC2)cc1C(=O)N1CCCC(C(F)(F)F)C1", "note": "(stereo not given)", "values": [{"measurement": "Potency", "setting": "[1]", "result": "inactive"}, {"measurement": "Potency", "setting": "[2]", "result": "inactive"}, {"measurement": "activation", "setting": "[3]", "result": "2.27% [at 17.1 µM, percent relative to cAMP agonist control]"}, {"measurement": "Potency", "setting": "[4]", "result": "inactive"}, {"measurement": "activity change, negative = inhibition", "setting": "[5]", "result": "-17.4% [at 30.8 µM]"}]}, {"smiles": "O=C(c1ccco1)N(Cc1ccc([N+](=O)[O-])cc1)c1ccc(Cl)cc1", "values": [{"measurement": "Potency", "setting": "[1]", "result": "inactive"}, {"measurement": "Potency", "setting": "[2]", "result": "inactive"}, {"measurement": "Potency", "setting": "[3]", "result": "inactive"}, {"measurement": "Potency", "setting": "[4]", "result": "inactive"}, {"measurement": "Potency", "setting": "[5]", "result": "inactive"}]}, {"smiles": "C/C(=N\\N1C(=O)c2ccccc2NC1c1ccco1)c1ccccc1O", "note": "(stereo not given)", "values": [{"measurement": "Potency", "setting": "[1]", "result": "75.7 µM (active)"}, {"measurement": "Potency", "setting": "[2]", "result": "inactive"}, {"measurement": "Potency", "setting": "[3]", "result": "inactive"}, {"measurement": "Potency", "setting": "[4]", "result": "inactive"}, {"measurement": "Potency", "setting": "[5]", "result": "inactive"}]}, {"smiles": "CCOc1ccc(NC(=O)CN(C)C(=O)c2ccccc2SCc2c(C)noc2C)cc1OCC", "values": [{"measurement": "Potency", "setting": "[1]", "result": "inactive"}, {"measurement": "Potency", "setting": "[2]", "result": "inactive"}, {"measurement": "activation", "setting": "[3]", "result": "1.53% [at 17.1 µM, percent relative to cAMP agonist control]"}, {"measurement": "Potency", "setting": "[4]", "result": "inactive"}, {"measurement": "activity change, negative = inhibition", "setting": "[5]", "result": "-10.4% [at 30.8 µM]"}]}, {"smiles": "Cc1ccc(NC(=O)c2c(NC(=O)C(F)(F)F)sc3c2CCCCC3)cc1", "values": [{"measurement": "Potency", "setting": "[1]", "result": "84.9 µM (active)"}, {"measurement": "Potency", "setting": "[2]", "result": "inactive"}, {"measurement": "Potency", "setting": "[3]", "result": "inactive"}, {"measurement": "Potency", "setting": "[4]", "result": "inactive"}, {"measurement": "Potency", "setting": "[5]", "result": "inactive"}]}, {"smiles": "COc1ccc2cc(-c3cn4c(n3)sc3cc(F)ccc34)c(=O)oc2c1", "values": [{"measurement": "Potency", "setting": "[1]", "result": "inactive"}, {"measurement": "Potency", "setting": "[2]", "result": "inactive"}, {"measurement": "Potency", "setting": "[3]", "result": "inactive"}, {"measurement": "Potency", "setting": "[4]", "result": "inactive"}, {"measurement": "Potency", "setting": "[5]", "result": "inactive"}]}, {"smiles": "N#Cc1cc2c(=O)n3ccccc3nc2n(-c2nnc(SCc3ccccc3Cl)s2)c1=O", "values": [{"measurement": "Potency", "setting": "[1]", "result": "inactive"}, {"measurement": "Potency", "setting": "[2]", "result": "inactive"}, {"measurement": "Potency", "setting": "[3]", "result": "inactive"}, {"measurement": "Potency", "setting": "[4]", "result": "inactive"}, {"measurement": "Potency", "setting": "[5]", "result": "inactive"}]}, {"smiles": "Cc1ccc2cc(CN(Cc3ccco3)C(=O)c3ccco3)c3nnnn3c2c1", "values": [{"measurement": "Potency", "setting": "[1]", "result": "inactive"}, {"measurement": "Potency", "setting": "[2]", "result": "inactive"}, {"measurement": "Potency", "setting": "[3]", "result": "inactive"}, {"measurement": "Potency", "setting": "[4]", "result": "75.7 µM (active)"}, {"measurement": "Potency", "setting": "[5]", "result": "inactive"}]}, {"smiles": "Cc1ccc(NC(=O)CN(C)C(=O)COC(=O)C2=COCCO2)cc1", "values": [{"measurement": "Potency", "setting": "[1]", "result": "inactive"}, {"measurement": "Potency", "setting": "[2]", "result": "inactive"}, {"measurement": "activation", "setting": "[3]", "result": "6.32% [at 17.1 µM, percent relative to cAMP agonist control]"}, {"measurement": "Potency", "setting": "[4]", "result": "inactive"}, {"measurement": "activity change, negative = inhibition", "setting": "[5]", "result": "-1.81% [at 30.8 µM]"}]}, {"smiles": "CCCC(=O)Nc1nnc(SCc2cc(=O)c3ccc(C)cc3[nH]2)s1", "values": [{"measurement": "Potency", "setting": "[1]", "result": "inactive"}, {"measurement": "Potency", "setting": "[2]", "result": "inactive"}, {"measurement": "Potency", "setting": "[3]", "result": "inactive"}, {"measurement": "Potency", "setting": "[4]", "result": "inactive"}, {"measurement": "Potency", "setting": "[5]", "result": "inactive"}]}, {"smiles": "O=C(Nc1cccc(Cl)c1)N(Cc1nc2ccccc2c(=O)[nH]1)Cc1cccs1", "values": [{"measurement": "Potency", "setting": "[1]", "result": "inactive"}, {"measurement": "Potency", "setting": "[2]", "result": "inactive"}, {"measurement": "activation", "setting": "[3]", "result": "5.3% [at 17.1 µM, percent relative to cAMP agonist control]"}, {"measurement": "Potency", "setting": "[4]", "result": "inactive"}, {"measurement": "activity change, negative = inhibition", "setting": "[5]", "result": "2.45% [at 30.8 µM]"}]}, {"smiles": "CCOc1c(S(=O)(=O)N2CCCC2)ccc(Cl)c1Cl", "values": [{"measurement": "Potency", "setting": "[1]", "result": "inactive"}, {"measurement": "Potency", "setting": "[2]", "result": "inactive"}, {"measurement": "Potency", "setting": "[3]", "result": "inactive"}, {"measurement": "Potency", "setting": "[4]", "result": "inactive"}, {"measurement": "Potency", "setting": "[5]", "result": "inactive"}]}, {"smiles": "C=CCN(c1ccccc1)S(=O)(=O)c1cccc(C(=O)N2CC(C)CC(C)C2)c1", "note": "(stereo not given)", "values": [{"measurement": "Potency", "setting": "[1]", "result": "inactive"}, {"measurement": "Potency", "setting": "[2]", "result": "inactive"}, {"measurement": "Potency", "setting": "[3]", "result": "inactive"}, {"measurement": "Potency", "setting": "[4]", "result": "inactive"}, {"measurement": "Potency", "setting": "[5]", "result": "inactive"}]}]}
